Source: PubChem BioAssay (NCI)
Several values for one entry are separate records, joined by “and”; a condition that tells them apart may be missing. Equal values may be shown once. This is part of a sample that, as a whole, favours compounds with a hit. Of some 83,000 tested, about 20% had one in any assay.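 Results are percent growth after 48 hours of single-concentration exposure. 100 means growth as in untreated cells, lower positive values show inhibition; negative values down to -100 show cell death.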 Activity calls are given as the source filed them. How the source made its calls: active means growth percent below 10; inactive means the rest.

tested on: MDA-MB-468 breast; experiment: NCI-60 one-dose screen, 48 h (100 = growth as untreated, 0 = no growth, -100 = all killed); details: 10 µM unless noted

Row | Structure (SMILES) | growth
1 | Cc1cc2c([nH]1)CSc1cc(S(=O)(=O)c3ccccc3)c(=O)[nH]c1-2 | 24% [100 µM] (inactive)
2 | O=S(=O)(NCCNc1cc(-c2cn(-c3ccccc3)nc2-c2cccc(O)c2)ccn1)c1ccc(Br)cc1 | -28.5% (active)
3 | C=C1C(=O)O[C@H]2[C@H]1CC/C(COC(=O)NCc1cc(OC)cc(OC)c1)=C\CC[C@@]1(C)O[C@@H]21 | 10.2% (inactive)
4 | CO[C@H]1/C=C/O[C@@]2(C)Oc3c(C)c(O)c4c(O)c(c5c(nc6cc(C)ccn65)c4c3C2=O)NC(=O)/C(C)=C\C=C\[C@H](C)[C@H](O)[C@@H](C)C(O)[C@@H](C)[C@H](OC(C)=O)[C@@H]1C (stereo not given in full) | 105% (inactive)
5 | C=C1C(=O)O[C@@H]2[C@H]3[C@H](COC(C)=O)[C@@H](OC(C)=O)C[C@H]3C(=C)[C@@H](O)C[C@@H]12 | 77% (inactive)
6 | CC(C)Cc1nc(Nc2ccccc2)[nH]c(=O)c1C#N | 14.5% (inactive)
7 | CN1CCN(c2ccc(Nc3ncc4[nH]c(=O)n(Cc5ccccc5N)c4n3)cc2)CC1 | 111% (inactive)
8 | Clc1cccc(/C=N/Nc2nc(N/N=C/c3cccc(Cl)c3)nc(N3CCCCC3)n2)c1 | 76.3% (inactive)
9 | CC12OC(CC(O)C1O)n1c3ccccc3c3c4c(c5c6ccccc6n2c5c31)C(=O)N(CCN1CCCC1)C4=O (stereo not given) | 3.48% (active)
10 | O=c1c(-c2ccc3c(c2)OCO3)coc2c(CO)c(O)ccc12 | -14.5% (active)
11 | CC[C@]12C=CCN3CC[C@@]4(c5cc(NC(=O)CCC(=O)O[C@H]6CC[C@H]7[C@@H]8CC[C@H]9CC(=O)CC[C@]9(C)[C@H]8CC[C@]67C)c(OC)cc5N(C)[C@H]4[C@@](O)(C(=O)OC)[C@@H]1OC(C)=O)[C@@H]32 | 73% (inactive)
12 | CN(C)c1ccc(/C=C\C2=[N+](C)c3ccccc3C2(C)C)cc1 | 11% (inactive)
13 | CC(=O)c1ccc2c(c1)N(CCCN1CCN(CCO)CC1)c1ccccc1S2 | 92.3% (inactive) and -79% (active)
14 | CCOc1ccccc1C(=O)OCC(=O)Nc1cccc(S(=O)(=O)N(C)C)c1 | 84.7% (inactive)
15 | OCc1cnc2ccccc2c1NC1CCCCCC1 | 59.8% (inactive)
16 | O=S(=O)(NCCCNc1cc(-c2cn(-c3ccccc3)nc2-c2ccccc2)ccn1)c1ccc(C(F)(F)F)cc1 | 40.7% (inactive)
17 | O=C1CC23OC4ON=C(Br)C4C2C(O)c2ccccc2N13 (stereo not given) | 106% (inactive)
18 | O=C(c1ccc(Cl)cc1)c1ccc(Cl)cc1 | 97.2% (inactive)

Row | Structure (SMILES) | growth
19 | COc1ccc(Cn2c(Br)c3c(c2-c2cc(OC)c(OC)c(OC)c2)CCc2sc(N)nc2-3)cc1 | 16.3% (inactive)
20 | CCOc1ccc2nc3cc(N)ccc3c(N)c2c1 | -84.6% (active) and -33.5% (active)
21 | Cn1cc(-c2csc(-c3ccc(Cl)cc3)n2)c2cccnc21 | -69.1% [100 µM] (active)
22 | COc1cc(/C=C2\C(=O)N(CC(O)COc3cc(O)c4c(=O)cc(-c5ccccc5)oc4c3)c3ccccc32)cc(OC)c1O (stereo not given) | 74.3% (inactive)
23 | COc1ccccc1C(=O)O/N=C(\N)Cc1cccc2ccccc12 | 61.6% (inactive)
24 | COc1c(-c2cc(-c3ccc(C)o3)[nH]c(=O)n2)c(O)cc2occc12 | 25.8% (inactive)
25 | N#CCCOc1ccccc1 | 114% (inactive)
26 | O=[N+]([O-])c1cccc(/C=N\Nc2ccccc2)c1 | 81.4% (inactive)
27 | CC(=O)OC(OC(C)=O)C1CCCO1 (stereo not given) | 99.5% (inactive)
28 | COc1ccc(-n2c(=O)n(-c3ccc(-c4nc5ccc(F)cc5s4)cc3)c(=O)c3cccnc32)cc1 | 121% (inactive)
29 | CC(C)c1[nH]ncc1-c1nc2ccc3[nH]ncc3c2c2c1CCCC2 | 69.3% (inactive)
30 | Ic1ccccc1-c1ccccc1 | 103% (inactive)
31 | Cc1cc(O)cc(O)c1N=NC1=NCCS1 | 109% (inactive)
32 | O=C1CCCCC1(c1ccccc1)c1ccccc1 | 98.4% (inactive)
33 | COc1ccn2c(C(C)=O)cc(C(=O)c3ccc4c(c3)Sc3ccccc3N4)c2c1 | -4.11% (active)
34 | C[C@@H]1C[C@H]2C(=O)O[C@@H](C)[C@H](NC(=O)[C@H](Cc3cc(F)cc(F)c3)NC(=O)Nc3ccc(Cl)cc3F)C(=O)N3C[C@H](O)C[C@H]3C(=O)N3CCN(C)C[C@H]3C(=O)N[C@@H](C)C(=O)N2C1 | 11.5% (inactive)
35 | Cc1ncc(C(=O)Nc2ccc(CN3CCN(C)CC3)c(C(F)(F)F)c2)cc1C#Cc1cnc(N)c2ccc(C#N)cc12 | 48.2% (inactive)
